Compounds without any hit were thinned out: in the full panel of roughly 83,000, 20% have a hit.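 How to read the values: 0–100, growth inhibition (40 = 60% inhibited); 0, no net growth; -100 to 0, cell death (-40 = 40% of starting cells died; -100 = all dead).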 Unmarked numbers belong to inactive results. Activity calls are given as the source filed them. The calls were made as follows: active = growth percent below 10; inactive = the rest.
Columns and labels:
Test in all cases: NCI-60 one-dose screen, 48 h (100 = growth as untreated, 0 = no growth, -100 = all killed)
DU-145 prostate = settings: 10 µM unless noted
K-562 leukemia = settings: 10 µM unless noted
MALME-3M melanoma = settings: 10 µM unless noted
RXF 393 renal = settings: 10 µM unless noted
SF-295 CNS = settings: 10 µM unless noted
UACC-257 melanoma = settings: 10 µM unless noted
SNB-19 CNS = settings: 10 µM unless noted
SK-MEL-5 melanoma = settings: 10 µM unless noted
LOX IMVI melanoma = settings: 10 µM unless noted
SK-MEL-2 melanoma = settings: 10 µM unless noted
ACHN renal = settings: 10 µM unless noted
HL-60(TB) leukemia = settings: 10 µM unless noted
CCRF-CEM leukemia = settings: 10 µM unless noted
MOLT-4 leukemia = settings: 10 µM
OVCAR-8 ovarian = settings: 10 µM unless noted
IGROV1 ovarian = settings: 10 µM
OVCAR-3 ovarian = settings: 10 µM unless noted
NCI/ADR-RES ovarian = settings: 10 µM unless noted
T-47D breast = settings: 10 µM unless noted
HCC-2998 colon = settings: 10 µM unless noted

SMILES | growth (DU-145 prostate) [%] | growth (K-562 leukemia) | growth (MALME-3M melanoma) [%] | growth (RXF 393 renal) | growth (SF-295 CNS) | growth (UACC-257 melanoma) | growth (SNB-19 CNS) [%] | growth (SK-MEL-5 melanoma) | growth (LOX IMVI melanoma) | growth (SK-MEL-2 melanoma) | growth (ACHN renal) [%] | growth (HL-60(TB) leukemia) | growth (CCRF-CEM leukemia) | growth (MOLT-4 leukemia) [%] | growth (OVCAR-8 ovarian) | growth (IGROV1 ovarian) | growth (OVCAR-3 ovarian) [%] | growth (NCI/ADR-RES ovarian) [%] | growth (T-47D breast) | growth (HCC-2998 colon) [%]
COc1ccc(C2=NN(c3ccccc3)C(c3sc(N(CCCl)CCCl)nc3Cl)C2)cc1 (stereo not drawn) | 106 | 64.1% | 99.3 | 110% | 93.2% | 89.7% | 93.5 | 83.7% | 89.8% | 91.3% | 82.6 | 99.8% | 86.1% | 67.5 | 87.8% | 121% | 93.3 | 95.7 | 69.5% | 107
O=CC(Br)C(Br)c1ccccc1 (stereo not drawn) | 77 | 41.2% | 82.6 | 86.8% | 97.9% | 93.8% | 96 | 89.9% | 56.2% | 112% | 86.2 | 26.3% | -1.8% (active) | 16.6 | 85.6% | 74.8% | 33.3 | 100 | 37.2% | 106
ClCCN(CCCl)c1nc(Cl)c(C2CC(c3ccccc3)=NN2c2ccccc2)s1 (stereo not drawn) | 99.7 | 68.3% | 113 | 94.2% | 98.6% | 85.8% | 79.9 | 89.1% | 85.3% | 93.9% | 89.6 | 101% | 88.9% | 75.4 | 90.3% | 107% | 99.9 | 103 | 66.3% | 110
Nc1cccc(CC(=O)Nc2ccc(S(=O)(=O)F)cc2)c1 | 110 | 144% | 90 | 87.3% | 101% | 103% | 105 | 104% | 98% | 125% | 112 | – | 2.63% (active) | 117 | 91.2% | – | 102 | – | 92.5% | 43.9
ClCCN(CCCl)c1ccc(C=NCCc2c[nH]c3ccccc23)cc1 | 56.2 | 82.4% | 76.7 | 56.1% | 35.6% | 99.9% | 89.8 | 75.8% | 74.7% | 125% | 44.5 | 91% | 54.1% | 63.1 | – | 84.2% | 93.3 | 76.2 | 80.6% | 91.8
O=C1NC(=O)C(Cc2ccccc2)(Cc2ccccc2)C(=O)N1 | 115 | 86.7% | – | 113% | 105% | 108% | 102 | 109% | 90.4% | 104% | 114 | 89.4% | 101% | 100 | 106% | 114% | 119 | 113 | – | 104
Cc1ccc(C[As+](c2ccccc2)(c2ccccc2)c2ccccc2)cc1 | 23.8 | 9.47% (active) | 25 | 8.64% (active) | -15.6% (active) | -17.5% (active) | – | -65.3% (active) | -26.6% (active) | -16.9% (active) | 49 | -26.8% (active) | 16.3% | 14 | 9.13% (active) | 9.49% (active) | 13.9 | 99.2 | -3.86% (active) | 16.2
O=C(NCCNC(=O)c1ccc([As](O)O)cc1)c1ccc([As](O)O)cc1 | 103 | 116% | 108 | 105% | 107% | 103% | 106 | 95.6% | 90.3% | 103% | 106 | 105% | 105% | 109 | 103% | 110% | 104 | 101 | 100% | 100

— PubChem BioAssay (NCI)
